Inconclusive results are not listed. Calls of active or inactive are those of the source.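 Rule for the calls, unless noted: active = viability at or under a set limit in both replicates, limit being median viability minus 3 SD (cut at about 48% in these data, passing the limit was not always enough); inconclusive = at or under the limit in just one replicate; inactive = at or above the limit in both replicates.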
What was measured:
[1] = Her2 expression decrease, cell viability multiplex – SKBR3 breast tumor cells, AlphaScreen, ATP viability, primary screen (AID 461;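 active = Her2 level under about 52% in both replicate screens, with viability over 70% of control, limit read from the data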;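 for Her2 level: lower value means less Her2 protein in the cells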;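 for viability: percent of carrier control wells set as 100% viability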); conditions: SKBR3 Her2 protein level, 18-24 h, measured here: SKBR3 viability, ATP luminescence, at 10 µM
[2] = target: Receptor tyrosine-protein kinase erbB-2 (Homo sapiens) (UniProt P04626); assay: as above; conditions: 18-24 h, at 10 µM, stronger effect = lower value
[3] = reduced viability of SK-BR-3 breast cancer cells – cell-based, 24 h, human, pilot screen (AID 572;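 active = viability at or below 10% of carrier control in both of two separate runs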;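 note: compound exposure lasted between 18 and 24 h rather than exactly 24 h; 100% = carrier-treated control wells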); conditions: SK-BR-3 viability, CellTiter-Glo luminescence, at 10 µM, stronger effect = lower value
[4] = HUVEC growth inhibition – cell-based, human, primary screen (AID 575;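 active = viability at or below 30% in both replicate assays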;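 note: 100% = median of untreated cell wells with 0.1% DMSO on each plate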); conditions: HUVEC proliferation, CellTiter-Glo luminescence, 72 h; at 10 µM; stronger effect = lower value
[5] = H69AR cell proliferation blockers – human, duplicate replicates, primary screen (AID 580); conditions: H69AR lung tumor cells viability, ATP luminescence, 72 h; at 10 µM; stronger effect = lower value;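 note: 100% = mean luminescence of untreated wells and 0% = no signal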
[6] = MRP1 drug-resistance reversers in H69AR cells – cell-based, doxorubicin co-treatment, pilot screen (AID 601;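 active = viability loss from added drug above about 55%, and viability with drug at most 40%, in both replicates, limit read from the data, passing the limit was not always enough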); conditions: CellTiter-Glo, 72 h, at 10 µM; for differential viability (reversal): stronger effect = higher value
[7] = yeast transport mutant growth inhibition pilot in 384-well plates, post-Golgi transport modulator project (AID 636; in the data active = inhibition above about 31%); conditions: absorbance 615 nm, about 18 h, stronger effect = higher value
[8] = growth suppression of yeast trafficking mutant, preliminary HTS, modulators of trafficking downstream of Golgi apparatus project, 1536-format plate, OD 615 nm (AID 637; in the data active = inhibition above about 30%); conditions: yeast transport mutant growth, absorbance 615 nm, 18 h; stronger effect = higher value
[9] = S. cerevisiae growth inhibition in permissive medium (OD615), pilot counter-assay for S. cerevisiae lifespan shortening project, permissive growth control (AID 705;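 active = growth inhibition above 25% in both replicates, a cutoff set 3 SD above the mean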); conditions: OD615, 24 h, at 10 µM, stronger effect = higher value
[10] = S. cerevisiae growth inhibition in restrictive medium, OD615, pilot screen, restrictive growth control, yeast lifespan reduction project (AID 706;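 active = growth inhibition above a set limit, 3 SD over mean compound inhibition, in both replicates, cut at about 43% in these data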;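 note: modified DeaD lifespan yeast strain shifted to restrictive glucose medium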); conditions: OD615, 48 h, at 10 µM, stronger effect = higher value
[11] = doxorubicin toxicity protection in MRP-1 cells – H69AR cells, CellTiter-Glo, duplicate, MRP-1 activator project, pilot screen (AID 807;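 active = viability increase at or above a cutoff of the median across tested compounds plus 3 SD, cut at about 8.5% in these data, passing the limit was not always enough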;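 note: compound pretreatment 18-22 h then 72 h combined with doxorubicin; 0% = doxorubicin alone and 100% = vehicle without doxorubicin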); conditions: H69AR viability with doxorubicin, CellTiter-Glo luminescence; at 10 µM; stronger effect = higher value
[12] = viability of HCT116 without oncogenic beta-catenin – human colon tumor cells, pilot screen (AID 823;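 active = cell viability at or below a set limit in both duplicate runs, the limit being the all-compound median minus 4 SD, cut at about 23% in these data, passing the limit was not always enough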;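 note: 0% = wells killed by 20 µM Hyamine and 100% = untreated DMSO cell wells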); conditions: HCT116 beta-catenin knockout viability, CellTiter-Glo, 60 h; at 10 µM; stronger effect = lower value
[13] = viability of PTEN-null HCT116 cells – cell-based, HCT116 clonal line, CellTiter-Glo, pilot screen (AID 824;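 active = viability at or below 27.92% in each of two runs, the all-compound median minus 4 SD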;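 note: 0% = 20 µM Hyamine control and 100% = vehicle cell control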); conditions: HCT116 PTEN-deleted viability, 60 h, at 10 µM, stronger effect = lower value
[14] = RAM pathway blockade in budding yeast – dse1pr::URA3 reporter, 5-FOA selection, pilot screen (AID 869;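 active = inhibition over a set limit, the all-compound mean plus 3 SD, in both replicate runs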;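 note: 0% = DMSO wells with no growth and 100% = 10 µM 1-NA-PP1 with full growth; RAM network block rescues cells from 5-FOA so hits raise OD615 growth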); conditions: S. cerevisiae dse1pr::URA3 5-FOA growth, OD615, 2 d; at 10 µM; stronger effect = higher value; strain carries analog-sensitive mutant Cbk1 kinase
[15] = RAM signaling pathway blockade in yeast – S. cerevisiae, Pdr1DBD-CYC8 efflux-inhibited sensitized strain, primary screen (AID 1298;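 active = RAM network inhibition above 8.4% in each of two replicates, 3 SD over the compound average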;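 note: 0% = DMSO untreated cells without growth and 100% = 10 µM 1-NA-PP1 full growth; higher means more yeast growth rescued from 5-FOA killing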); conditions: S. cerevisiae cbk1-as DSE1-URA3 strain, 5-FOA growth OD615, 2 d; at 50 µM; stronger effect = higher value
[16] = H69AR cells + 2 uM doxorubicin, measured here: viability with 2 uM doxorubicin, stronger effect = lower value
[17] = H69AR cells, compound alone cytotoxicity

Receptor tyrosine-protein kinase erbB-2 (Homo sapiens), sequence (P04626 whole entry, looked up): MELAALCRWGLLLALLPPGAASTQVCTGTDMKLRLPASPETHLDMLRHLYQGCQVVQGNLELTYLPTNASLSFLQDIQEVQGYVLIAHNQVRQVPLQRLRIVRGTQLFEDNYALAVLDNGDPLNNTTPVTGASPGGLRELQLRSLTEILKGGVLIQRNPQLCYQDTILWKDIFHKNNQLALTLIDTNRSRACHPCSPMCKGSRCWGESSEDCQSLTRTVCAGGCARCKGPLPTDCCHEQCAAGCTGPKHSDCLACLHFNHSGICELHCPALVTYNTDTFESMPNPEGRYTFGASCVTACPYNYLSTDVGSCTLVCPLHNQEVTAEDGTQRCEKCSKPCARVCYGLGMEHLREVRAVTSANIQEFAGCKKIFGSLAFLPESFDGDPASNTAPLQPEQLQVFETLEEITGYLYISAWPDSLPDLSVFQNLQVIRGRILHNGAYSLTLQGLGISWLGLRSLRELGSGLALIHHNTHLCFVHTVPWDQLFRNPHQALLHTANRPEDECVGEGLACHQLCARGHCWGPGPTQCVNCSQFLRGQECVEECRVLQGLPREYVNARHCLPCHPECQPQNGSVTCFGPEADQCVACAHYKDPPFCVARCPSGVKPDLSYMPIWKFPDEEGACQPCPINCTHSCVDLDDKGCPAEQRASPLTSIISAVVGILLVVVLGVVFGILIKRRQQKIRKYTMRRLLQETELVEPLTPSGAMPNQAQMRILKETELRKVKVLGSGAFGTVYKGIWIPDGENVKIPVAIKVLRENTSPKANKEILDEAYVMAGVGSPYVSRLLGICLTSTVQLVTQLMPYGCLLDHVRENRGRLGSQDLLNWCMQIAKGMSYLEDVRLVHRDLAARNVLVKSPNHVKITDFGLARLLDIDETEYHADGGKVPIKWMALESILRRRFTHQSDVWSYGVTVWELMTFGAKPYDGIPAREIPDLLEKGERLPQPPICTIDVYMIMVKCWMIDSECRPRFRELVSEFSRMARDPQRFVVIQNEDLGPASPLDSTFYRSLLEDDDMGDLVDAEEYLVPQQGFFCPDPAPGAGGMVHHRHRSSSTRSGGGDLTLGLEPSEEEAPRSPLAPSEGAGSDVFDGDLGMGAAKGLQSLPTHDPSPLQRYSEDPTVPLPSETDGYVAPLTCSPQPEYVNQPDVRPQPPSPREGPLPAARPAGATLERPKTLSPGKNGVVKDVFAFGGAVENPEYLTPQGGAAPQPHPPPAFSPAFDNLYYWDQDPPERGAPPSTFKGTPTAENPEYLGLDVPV

SMILES | viability [1] [%] | Her2 level [2] | viability [3] | viability [4] | viability [5] | differential viability (reversal) ([6]; H69AR cells + 2 uM doxorubicin) | viability [6, 16] [%] | viability [6, 17] [%] | inhibition [7] | inhibition [8] | growth inhibition [9] | growth inhibition [10] | viability increase [11] | viability [12] | viability [13] | inhibition [14] | RAM network inhibition [15]
COc1ccc(N(CC(=O)Nc2ccc3c(c2)OCO3)S(=O)(=O)c2c(C)nn(C)c2C)cc1 | 90.5 | 90.5% (inactive) | 90.5% (inactive) | 118% (inactive) | 99% (inactive) | 13.8% (inactive) | 85.1 | 99 | -0.38% (inactive) | 1% (inactive) | -8.51% (inactive) | -11.5% (inactive) | -2.78% (inactive) | 93.3% (inactive) | 90.5% (inactive) | 2.33% (inactive) | 3.88% (inactive)
COc1cc(OC)c2c(c1)OC(c1ccc(OC)c(OC)c1)C(O)C2=O (stereo not given) | 90.5 | 79% (inactive) | 90.5% (inactive) | 112% (inactive) | 90.9% (inactive) | 12.9% (inactive) | 78 | 90.9 | -2.67% (inactive) | 0.82% (inactive) | -13.6% (inactive) | -14.9% (inactive) | -1.91% (inactive) | 101% (inactive) | 100% (inactive) | 2.65% (inactive) | 2.25% (inactive)
CC1=C(C(=O)OC(C)C)C(c2ccccn2)n2ncnc2N1 (stereo not given) | 108 | 113% (inactive) | 108% (inactive) | 89.5% (inactive) | 98.1% (inactive) | 6.04% (inactive) | 92.1 | 98.1 | -3.2% (inactive) | 0.83% (inactive) | -5.88% (inactive) | -3.54% (inactive) | -0.55% (inactive) | 106% (inactive) | 99.5% (inactive) | 2.84% (inactive) | 7.35% (inactive)
COc1ccc(S(=O)(=O)N(C)C2CCN(C)CC2)cc1 | 108 | 98% (inactive) | 108% (inactive) | 93.2% (inactive) | 93.4% (inactive) | 11.1% (inactive) | 82.3 | 93.4 | -4.8% (inactive) | -2% (inactive) | -6.05% (inactive) | -10.2% (inactive) | -3.82% (inactive) | 100% (inactive) | 96.9% (inactive) | 0.835% (inactive) | 5.99% (inactive)
CCCN1CCN(CCCNC(=O)Cn2ncc3c4ccccc4n(C)c3c2=O)CC1 | 99 | 120% (inactive) | 99% (inactive) | 101% (inactive) | 102% (inactive) | 5.29% (inactive) | 96.8 | 102 | 0.9% (inactive) | 5.17% (inactive) | 4.22% (inactive) | -10.6% (inactive) | -1.73% (inactive) | 96.7% (inactive) | 95.8% (inactive) | 1.89% (inactive) | -0.33% (inactive)
CN1CCN(c2nc3c(c(=O)[nH]c(=O)n3C)n2CCSc2nc3ccccc3s2)CC1 | 87 | 90.5% (inactive) | 87% (inactive) | 98% (inactive) | 75.2% (inactive) | -10.6% (inactive) | 85.8 | 75.2 | -0.51% (inactive) | 1% (inactive) | -6.02% (inactive) | -0.85% (inactive) | -2.32% (inactive) | 98.3% (inactive) | 91.9% (inactive) | 2.66% (inactive) | -1.87% (inactive)
COC(=O)C1=C(C)Nc2ncnn2C1c1ccc(C)o1 (stereo not given) | 103 | 119% (inactive) | 103% (inactive) | 94.5% (inactive) | 91.7% (inactive) | 7.49% (inactive) | 84.2 | 91.7 | 0.27% (inactive) | 4.67% (inactive) | -16.6% (inactive) | -18.4% (inactive) | -1.12% (inactive) | 107% (inactive) | 101% (inactive) | 2.39% (inactive) | -1% (inactive)
COC(=O)NCC(c1cccnc1)N1CCOCC1 (stereo not given) | 97 | 95.5% (inactive) | 97% (inactive) | 103% (inactive) | 95.7% (inactive) | 2.39% (inactive) | 93.3 | 95.7 | -0.64% (inactive) | -4.83% (inactive) | -1.88% (inactive) | -7.24% (inactive) | 0.99% (inactive) | 102% (inactive) | 99.6% (inactive) | 0.015% (inactive) | -0.26% (inactive)
COc1cccc(-c2nnc(NC(=O)c3ccccc3Br)o2)c1 | 87 | 85.5% (inactive) | 87% (inactive) | 71.6% (inactive) | 67% (inactive) | -22.2% (inactive) | 89.2 | 67 | -5.87% (inactive) | 1.33% (inactive) | -13.4% (inactive) | 13.6% (inactive) | -5.12% (inactive) | 71.7% (inactive) | 73.2% (inactive) | 1.46% (inactive) | -2.32% (inactive)
O=C(Nc1ccc(N2C(=O)C3C4C=CC(C4)C3C2=O)cc1)Nc1nncs1 (stereo not given) | 92 | 108% (inactive) | 92% (inactive) | 96.2% (inactive) | 87.8% (inactive) | 2.15% (inactive) | 85.6 | 87.8 | -3.47% (inactive) | 0.83% (inactive) | -7.11% (inactive) | 6.49% (inactive) | -1.28% (inactive) | 97.6% (inactive) | 95.3% (inactive) | 0.53% (inactive) | 3.5% (inactive)

Source: PubChem BioAssay
